Numbering of substitutions follows the chain as printed.
Experiments:
Assay in all cases: PBM; 200 nM protein, PBS
Conditions in all cases: dsDNA, one strand shown
NKX2-5 [1] = target: NKX2-5 (Homo sapiens, UniProt P52952 125-210, R139K)
NKX2-4 [2] = target: T1, NKX2-4 (Homo sapiens, UniProt Q9H2Z4 175-261, P217L)
T1 sequence: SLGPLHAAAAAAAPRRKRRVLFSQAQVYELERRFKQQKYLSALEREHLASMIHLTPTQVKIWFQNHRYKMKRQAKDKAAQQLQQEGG

NKX2-4 [3] = target: T2, NKX2-4 (Homo sapiens, UniProt Q9H2Z4 175-261, T231S)
T2 sequence: T1 sequence with L43P, T57S

NKX2-4 [4] = target: T3, NKX2-4 (Homo sapiens, UniProt Q9H2Z4 175-261)
T3 sequence: T1 sequence with L43P

NKX2-6 [5] = target: T4, NKX2-6 (Homo sapiens, UniProt A6NCS4 118-204, R150C)
T4 sequence: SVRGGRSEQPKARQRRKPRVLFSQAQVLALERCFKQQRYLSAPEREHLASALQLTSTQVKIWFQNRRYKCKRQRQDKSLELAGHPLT

NKX2-6 [6] = target: T5, NKX2-6 (Homo sapiens, UniProt A6NCS4 118-204)
T5 sequence: T4 sequence with C33R

NKX2-4 [7] = target: T6, NKX2-4 (Homo sapiens, UniProt Q9H2Z4 175-261, R246Q)
T6 sequence: T1 sequence with L43P, R72Q

NKX2-6 [8] = target: T7, NKX2-6 (Homo sapiens, UniProt A6NCS4 118-204, F151L)
T7 sequence: T4 sequence with C33R, F34L

NKX3-2 [9] = target: NKX3-2 (Homo sapiens, UniProt P78367 192-278, P234S)
NKX2-5 [10] = target: NKX2-5 (Homo sapiens, UniProt P52952 125-210)
NKX3-2 [11] = target: NKX3-2 (Homo sapiens, UniProt P78367 192-278)
ALX1 [12] = target: ALX1 (Homo sapiens, UniProt Q15699 118-204, L144V)
ALX1 [13] = target: ALX1 (Homo sapiens, UniProt Q15699 118-204, L144R)
ALX1 [14] = target: ALX1 (Homo sapiens, UniProt Q15699 118-204)
HOXB4 [15] = target: HOXB4 (Homo sapiens, UniProt P17483 148-234)
HOXB4 [16] = target: HOXB4 (Homo sapiens, UniProt P17483 148-234, V174I)
HOXB9 = HOXB9 (Homo sapiens, UniProt P17482 171-250, R186Q)
HOXB9, sequence (P17482 171-250 R186Q): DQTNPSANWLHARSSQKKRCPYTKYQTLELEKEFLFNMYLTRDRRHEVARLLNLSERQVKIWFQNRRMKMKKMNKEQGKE

NKX2-5 (Homo sapiens, UniProt P52952 125-210, R139K), sequence (P52952 125-210 R139K): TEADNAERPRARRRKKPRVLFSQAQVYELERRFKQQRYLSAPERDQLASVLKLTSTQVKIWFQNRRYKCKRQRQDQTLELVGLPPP
NKX2-5 (Homo sapiens, UniProt P52952 125-210), sequence (P52952 125-210): as the sequence (P52952 125-210 R139K) above, with K15R counted along it
NKX3-2 (Homo sapiens, UniProt P78367 192-278, P234S), sequence (P78367 192-278 P234S): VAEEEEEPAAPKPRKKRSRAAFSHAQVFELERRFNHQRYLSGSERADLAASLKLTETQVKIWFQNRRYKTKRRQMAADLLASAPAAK
NKX3-2 (Homo sapiens, UniProt P78367 192-278), sequence (P78367 192-278): as the sequence (P78367 192-278 P234S) above, with S43P counted along it
HOXB4 (Homo sapiens, UniProt P17483 148-234, V174I), sequence (P17483 148-234 V174I): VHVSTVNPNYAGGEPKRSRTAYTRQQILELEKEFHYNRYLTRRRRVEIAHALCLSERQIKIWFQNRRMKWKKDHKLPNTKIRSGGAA
HOXB4 (Homo sapiens, UniProt P17483 148-234), sequence (P17483 148-234): as the sequence (P17483 148-234 V174I) above, with I27V counted along it
ALX1 (Homo sapiens, UniProt Q15699 118-204, L144V), sequence (Q15699 118-204 L144V): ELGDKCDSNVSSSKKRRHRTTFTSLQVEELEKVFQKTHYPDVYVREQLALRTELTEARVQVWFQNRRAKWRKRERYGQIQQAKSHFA
ALX1 (Homo sapiens, UniProt Q15699 118-204), sequence (Q15699 118-204): as the sequence (Q15699 118-204 L144V) above, with V27L counted along it
ALX1 (Homo sapiens, UniProt Q15699 118-204, L144R), sequence (Q15699 118-204 L144R): as the sequence (Q15699 118-204 L144V) above, with V27R counted along it

Sequence	binding signal (NKX2-5 [1])	binding signal (NKX2-4 [2])	binding signal (NKX2-4 [3])	binding signal (NKX2-4 [4])	binding signal (NKX2-6 [5])	binding signal (NKX2-6 [6])	binding signal (NKX2-4 [7])	binding signal (NKX2-6 [8])	binding signal (NKX3-2 [9])	binding signal (NKX2-5 [10])	binding signal (NKX3-2 [11])	binding signal (ALX1 [12])	binding signal (ALX1 [13])	binding signal (ALX1 [14])	binding signal (HOXB4 [15])	binding signal (HOXB4 [16])	binding signal (HOXB9)
CCACTTAG	13.1 upbm affinity estimate (log intensity, higher = more binding, comparable within an allelic series)	12.7 upbm affinity estimate (log intensity, higher = more binding, comparable within an allelic series)	13 upbm affinity estimate (log intensity, higher = more binding, comparable within an allelic series)	12.6 upbm affinity estimate (log intensity, higher = more binding, comparable within an allelic series)	12.2 upbm affinity estimate (log intensity, higher = more binding, comparable within an allelic series)	14 upbm affinity estimate (log intensity, higher = more binding, comparable within an allelic series)	13.1 upbm affinity estimate (log intensity, higher = more binding, comparable within an allelic series)	11.1 upbm affinity estimate (log intensity, higher = more binding, comparable within an allelic series)	13.4 upbm affinity estimate (log intensity, higher = more binding, comparable within an allelic series)	13.1 upbm affinity estimate (log intensity, higher = more binding, comparable within an allelic series)	13.5 upbm affinity estimate (log intensity, higher = more binding, comparable within an allelic series)						
CCAGCGCG	8.57 upbm affinity estimate (log intensity, higher = more binding, comparable within an allelic series)									8.52 upbm affinity estimate (log intensity, higher = more binding, comparable within an allelic series)							
CCACTTTA	12.7 upbm affinity estimate (log intensity, higher = more binding, comparable within an allelic series)	12.6 upbm affinity estimate (log intensity, higher = more binding, comparable within an allelic series)	13 upbm affinity estimate (log intensity, higher = more binding, comparable within an allelic series)	12.5 upbm affinity estimate (log intensity, higher = more binding, comparable within an allelic series)	12 upbm affinity estimate (log intensity, higher = more binding, comparable within an allelic series)	13.5 upbm affinity estimate (log intensity, higher = more binding, comparable within an allelic series)	13.1 upbm affinity estimate (log intensity, higher = more binding, comparable within an allelic series)	10.8 upbm affinity estimate (log intensity, higher = more binding, comparable within an allelic series)	13 upbm affinity estimate (log intensity, higher = more binding, comparable within an allelic series)	12.7 upbm affinity estimate (log intensity, higher = more binding, comparable within an allelic series)	13.1 upbm affinity estimate (log intensity, higher = more binding, comparable within an allelic series)	8.4 upbm affinity estimate (log intensity, higher = more binding, comparable within an allelic series)	8.44 upbm affinity estimate (log intensity, higher = more binding, comparable within an allelic series)	8.77 upbm affinity estimate (log intensity, higher = more binding, comparable within an allelic series)			
ATCAAGTG	12.8 upbm affinity estimate (log intensity, higher = more binding, comparable within an allelic series)	12.6 upbm affinity estimate (log intensity, higher = more binding, comparable within an allelic series)	13 upbm affinity estimate (log intensity, higher = more binding, comparable within an allelic series)	12.4 upbm affinity estimate (log intensity, higher = more binding, comparable within an allelic series)	12 upbm affinity estimate (log intensity, higher = more binding, comparable within an allelic series)	13.7 upbm affinity estimate (log intensity, higher = more binding, comparable within an allelic series)	13.1 upbm affinity estimate (log intensity, higher = more binding, comparable within an allelic series)	10.7 upbm affinity estimate (log intensity, higher = more binding, comparable within an allelic series)		12.6 upbm affinity estimate (log intensity, higher = more binding, comparable within an allelic series)					10.2 upbm affinity estimate (log intensity, higher = more binding, comparable within an allelic series)	10.4 upbm affinity estimate (log intensity, higher = more binding, comparable within an allelic series)	
CCCGGCGG	8.56 upbm affinity estimate (log intensity, higher = more binding, comparable within an allelic series)									8.58 upbm affinity estimate (log intensity, higher = more binding, comparable within an allelic series)					7.64 upbm affinity estimate (log intensity, higher = more binding, comparable within an allelic series)	7.61 upbm affinity estimate (log intensity, higher = more binding, comparable within an allelic series)	
ACAAGTGG	12.9 upbm affinity estimate (log intensity, higher = more binding, comparable within an allelic series)	12.6 upbm affinity estimate (log intensity, higher = more binding, comparable within an allelic series)	13.1 upbm affinity estimate (log intensity, higher = more binding, comparable within an allelic series)	12.5 upbm affinity estimate (log intensity, higher = more binding, comparable within an allelic series)	12 upbm affinity estimate (log intensity, higher = more binding, comparable within an allelic series)	13.7 upbm affinity estimate (log intensity, higher = more binding, comparable within an allelic series)	13.2 upbm affinity estimate (log intensity, higher = more binding, comparable within an allelic series)	10.8 upbm affinity estimate (log intensity, higher = more binding, comparable within an allelic series)	12.6 upbm affinity estimate (log intensity, higher = more binding, comparable within an allelic series)	12.8 upbm affinity estimate (log intensity, higher = more binding, comparable within an allelic series)	12.7 upbm affinity estimate (log intensity, higher = more binding, comparable within an allelic series)						
CACTTATA	13.1 upbm affinity estimate (log intensity, higher = more binding, comparable within an allelic series)	12.6 upbm affinity estimate (log intensity, higher = more binding, comparable within an allelic series)	13 upbm affinity estimate (log intensity, higher = more binding, comparable within an allelic series)	12.5 upbm affinity estimate (log intensity, higher = more binding, comparable within an allelic series)	12.1 upbm affinity estimate (log intensity, higher = more binding, comparable within an allelic series)	13.8 upbm affinity estimate (log intensity, higher = more binding, comparable within an allelic series)	13.2 upbm affinity estimate (log intensity, higher = more binding, comparable within an allelic series)	11.2 upbm affinity estimate (log intensity, higher = more binding, comparable within an allelic series)	12.7 upbm affinity estimate (log intensity, higher = more binding, comparable within an allelic series)	12.8 upbm affinity estimate (log intensity, higher = more binding, comparable within an allelic series)	12.8 upbm affinity estimate (log intensity, higher = more binding, comparable within an allelic series)						10.2 upbm affinity estimate (log intensity, higher = more binding, comparable within an allelic series)
